The supplement of paper PMC4840960
Counter-ions that a name gives are not always drawn. ± gives the standard deviation of the averaged measurements.

Each compound was assayed on E18 rat cortical neuron-glia co-culture (assay: fiber score / MBP score (myelination specific beyond OL differentiation) (ratio); higher = more myelination-specific MBP alignment). Settings: 1 µM; treatment time: 8 days (DIV5-DIV13).
Outline: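 Papain-dissociated primary E18 rat cortical co-cultures, plated at 20,000 cells/well on poly-d-lysine/laminin 96-well plates, were exposed to library compounds at 1 or 5 µM in myelination medium between DIV5 and DIV13. Following fixation in 4 % paraformaldehyde, cultures were stained for MBP, Olig2 and DAPI, and four 10X fields per well were analysed in duplicate wells. Values are the ratio of fiber score (continuous MBP fiber length per Olig2+ nucleus) to MBP score (thresholded MBP area × intensity per Olig2+ nucleus).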

Row | SMILES | fiber score / MBP score
1 | c1cncc([C@@H]2CCCN2)c1 [Nornicotine] | 0.765
2 | Cc1ccc(-c2nc3ccc(C)cn3c2CC(=O)N(C)C)cc1 [Zolpidem] | 0.967
3 | Cc1ncc2n1-c1ccc(Cl)cc1C(c1ccccc1F)=NC2 [Midazolam] | 0.908
4 | CCCN1C[C@H](CSC)C[C@@H]2c3cccc4[nH]cc(c34)C[C@H]21 [Pergolide] | 0.689
5 | C[C@]12CCC(=O)C=C1CC[C@@H]1[C@@H]2CC[C@@]2(C)[C@H]1CC[C@]2(C)O [Methyltestosterone] | 0.609
6 | c1ccc2c(c1)Nc1ccccc1S2 [Phenothiazine] | 0.706
7 | C#CCN(C)[C@H](C)Cc1ccccc1 [Selegiline] | 0.779 ± 0.13
8 | C[C@]12CC[C@H]3[C@@H](CCC4=CC(=O)CC[C@@H]43)[C@@H]1CC[C@@H]2O [Nandrolone] | 0.984
9 | CC(C)c1cccc(C(C)C)c1O [Propofol] | 0.782
10 | C=C1C[C@@H]2[C@H](CC[C@]3(C)C(=O)CC[C@@H]23)[C@@]2(C)C=CC(=O)C=C12 [Exemestane] | 0.805
11 | CCCC(C)(COC(N)=O)COC(=O)NC(C)C (configuration not stated) [Carisoprodol] | 0.713
12 | c1ccc(Cn2ccnc2)cc1 [1-Benzylimidazole] | 0.664
13 | C[C@]12CC[C@H](O)CC1=CC[C@@H]1[C@@H]2CC[C@]2(C)C(=O)CC[C@@H]12 [Dehydroepiandrosterone] | 1.25
14 | CC[C@]1(O)CC[C@H]2[C@@H]3CCC4=CCCC[C@@H]4[C@H]3CC[C@@]21C [Ethylestrenol] | 0.661
15 | COc1ccc2c(c1)[C@]13CCCC[C@@H]1[C@H](C2)N(C)CC3 [Dextromethorphan] | 1.19
16 | COc1cc([C@@H]2c3cc4c(cc3[C@H](O)[C@H]3COC(=O)[C@H]23)OCO4)cc(OC)c1OC [Podophyllotoxin] | 0.393
17 | CCOC(=O)c1cncn1[C@H](C)c1ccccc1 [Etomidate] | 0.772 ± 0.06
18 | C[N+]1(CCC(C(N)=O)(c2ccccc2)c2ccccc2)CCCCC1 [Fenpiverinium] | 1.01
19 | CN1CC[C@]23CCCC[C@H]2[C@H]1Cc1ccc(O)cc13 [Levorphanol] | 0.869
20 | CC(NC(C)(C)C)C(=O)c1cccc(Cl)c1 (configuration not stated) [Bupropion] | 0.583 ± 0.43
21 | CN1CC[C@@H](c2ccc(F)cc2)[C@H](COc2ccc3c(c2)OCO3)C1 [N-Methylparoxetine] | 0.423
22 | CN1[C@@H]2CC[C@H]1C[C@@H](OC(=O)[C@H](CO)c1ccccc1)C2 [Hyoscyamine] | 0.631
23 | CNCC(O)c1ccc(O)cc1 (configuration not stated) [Synephrine] | 0.822
24 | Oc1ccc2c3c1O[C@H]1[C@@H](O)CC[C@@]4(O)[C@@H](C2)N(CC2CCC2)CC[C@]314 [Nalbufina] | 0.796
25 | CC(C)CC(N(C)C)C1(c2ccc(Cl)cc2)CCC1 (configuration not stated) [Sibutramine] | 0.819 ± 0.34
26 | CN1CC[C@]2(c3cccc(O)c3)Cc3nc4ccccc4cc3C[C@H]2C1 | 0.572
27 | FC(F)(F)c1cccc(N2CCNCC2)c1 [1-(3-trifluoromethylphenyl)piperazine hydrochloride (TFMPP)] | 0.633
